Several values for one entry are separate records, joined by “and”; a condition that tells them apart may be missing. Equal entries are not always repeated. Unmarked numbers belong to inactive results. Records with an inconclusive call do not appear. Entries that show only a call come without a potency. Activity calls are given as the source filed them. Unless noted, the call rests on the fitted dose curve; in most records, active means well fitted curve in the direction sought with a large enough effect; inconclusive means small, poorly fitted or top-dose-only effect, or another doubt; inactive means no such curve, though single readings can be large; an effect the other way counts as inactive or inconclusive.
Key:
[1] = molecular target: Cytochrome P450 1A2 (Homo sapiens) (UniProt P05177); test: p450-cyp1a2 (AID 410; calls by dose curve; further: potency means the concentration at half of the fitted maximal effect)
Chain of Cytochrome P450 1A2 (Homo sapiens) (P05177 whole entry, looked up): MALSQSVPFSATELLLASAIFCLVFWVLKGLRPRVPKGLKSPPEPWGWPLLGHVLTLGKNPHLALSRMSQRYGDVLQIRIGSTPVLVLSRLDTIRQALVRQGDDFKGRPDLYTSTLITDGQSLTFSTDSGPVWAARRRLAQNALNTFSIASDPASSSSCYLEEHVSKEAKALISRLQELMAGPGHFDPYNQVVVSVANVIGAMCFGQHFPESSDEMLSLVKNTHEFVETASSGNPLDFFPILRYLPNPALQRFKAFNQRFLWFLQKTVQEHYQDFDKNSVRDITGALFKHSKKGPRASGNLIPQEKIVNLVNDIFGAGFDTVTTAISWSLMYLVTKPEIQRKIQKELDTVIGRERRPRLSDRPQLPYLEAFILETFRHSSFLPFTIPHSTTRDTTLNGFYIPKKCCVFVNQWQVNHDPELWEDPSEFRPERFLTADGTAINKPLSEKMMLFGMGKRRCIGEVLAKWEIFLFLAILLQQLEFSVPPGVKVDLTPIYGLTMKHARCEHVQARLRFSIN
In short: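 Human CYP1A2 (20nM) demethylated Luciferin-ME at its Km (100uM) in 100mM KPO4. After 10 min compound preincubation, NADPH regeneration ran the reaction 60 min at room temperature. Luciferin was read by luminescence, normalized to 57 uM furafylline.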

[2] = molecular target: Glucocorticoid receptor (Homo sapiens) (UniProt P04150); test: GR-GFP Redistribution (AID 450;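 active means compounds whose dose series gives a full or clear partial fitted curve of increased nuclear translocation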; further: potency means the concentration at half of the fitted maximal effect); details: U2OS GR-GFP nuclear translocation, laser cytometry, 2 h
Chain of Glucocorticoid receptor (Homo sapiens) (P04150 whole entry, looked up, the tested form may be a part): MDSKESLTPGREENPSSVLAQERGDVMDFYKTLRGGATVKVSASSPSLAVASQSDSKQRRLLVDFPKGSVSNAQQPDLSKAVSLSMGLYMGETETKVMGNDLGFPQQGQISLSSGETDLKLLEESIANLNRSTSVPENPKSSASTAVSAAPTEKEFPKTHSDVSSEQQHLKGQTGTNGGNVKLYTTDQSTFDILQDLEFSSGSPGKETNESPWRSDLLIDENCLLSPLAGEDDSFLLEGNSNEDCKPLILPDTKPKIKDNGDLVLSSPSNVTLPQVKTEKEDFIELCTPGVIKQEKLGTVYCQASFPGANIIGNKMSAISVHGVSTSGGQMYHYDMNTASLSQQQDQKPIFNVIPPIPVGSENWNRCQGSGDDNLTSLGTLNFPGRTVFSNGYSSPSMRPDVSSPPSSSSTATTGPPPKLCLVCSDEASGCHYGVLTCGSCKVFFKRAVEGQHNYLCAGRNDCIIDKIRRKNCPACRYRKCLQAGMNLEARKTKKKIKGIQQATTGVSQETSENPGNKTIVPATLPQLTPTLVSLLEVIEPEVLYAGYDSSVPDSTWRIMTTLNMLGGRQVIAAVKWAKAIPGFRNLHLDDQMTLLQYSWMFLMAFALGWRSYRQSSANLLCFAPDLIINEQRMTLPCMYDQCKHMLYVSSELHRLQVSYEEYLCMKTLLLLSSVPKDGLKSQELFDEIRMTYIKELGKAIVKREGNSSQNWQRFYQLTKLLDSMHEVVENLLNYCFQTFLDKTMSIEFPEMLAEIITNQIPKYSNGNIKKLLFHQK

[3] = molecular target: Glucocorticoid receptor (Homo sapiens) (UniProt P04150); test: GR-EFC Redistribution (AID 451; calls by dose curve; further: potency means the concentration at half of the fitted maximal effect); details: CHO-K1 GR-EFC translocation, beta-gal luminescence, 2 h
In short: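 CHO-K1 cells stably expressing nuclear-localized β-gal enzyme acceptor and GR fused C-terminally to the enzyme donor fragment; ligand-driven nuclear translocation restores β-gal by complementation. Compounds titrated up to 46 uM final, 2 h at 37 °C; luminescence read.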

[4] = molecular target: Mitogen-activated protein kinase 10 (Mus musculus) (UniProt Q61831); test: JNK3 AlphaScreen Assay (AID 530; active means well fitted curve in either direction with a large enough effect, not every such curve was filed as active;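 further: kinase came from lysate of stimulated human HepG2 cells; signal reports phosphorylation of biotinylated GST-cJun 1-79 at Ser73 with 10 µM ATP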)
In short: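 JNK3 came from HepG2 lysates pre-activated with IL-1beta and TNF-alpha and phosphorylated biotinylated GST-cJun (1-79) at 10 uM ATP, pH 7.6, room temperature. Compounds were titrated. AlphaScreen signal used anti-phospho-cJun (Ser73) antibody.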

[5] = molecular target: 3',5'-cyclic-AMP phosphodiesterase 4B (Homo sapiens) (UniProt Q07343); test: qHTS Assay for Inhibitors of PDE-IV (AID 607; active means well fitted activation curve with a large enough effect in the main read-out, with a control signal flat, not every such curve was filed as active)
Chain of 3',5'-cyclic-AMP phosphodiesterase 4B (Homo sapiens) (Q07343 whole entry, looked up): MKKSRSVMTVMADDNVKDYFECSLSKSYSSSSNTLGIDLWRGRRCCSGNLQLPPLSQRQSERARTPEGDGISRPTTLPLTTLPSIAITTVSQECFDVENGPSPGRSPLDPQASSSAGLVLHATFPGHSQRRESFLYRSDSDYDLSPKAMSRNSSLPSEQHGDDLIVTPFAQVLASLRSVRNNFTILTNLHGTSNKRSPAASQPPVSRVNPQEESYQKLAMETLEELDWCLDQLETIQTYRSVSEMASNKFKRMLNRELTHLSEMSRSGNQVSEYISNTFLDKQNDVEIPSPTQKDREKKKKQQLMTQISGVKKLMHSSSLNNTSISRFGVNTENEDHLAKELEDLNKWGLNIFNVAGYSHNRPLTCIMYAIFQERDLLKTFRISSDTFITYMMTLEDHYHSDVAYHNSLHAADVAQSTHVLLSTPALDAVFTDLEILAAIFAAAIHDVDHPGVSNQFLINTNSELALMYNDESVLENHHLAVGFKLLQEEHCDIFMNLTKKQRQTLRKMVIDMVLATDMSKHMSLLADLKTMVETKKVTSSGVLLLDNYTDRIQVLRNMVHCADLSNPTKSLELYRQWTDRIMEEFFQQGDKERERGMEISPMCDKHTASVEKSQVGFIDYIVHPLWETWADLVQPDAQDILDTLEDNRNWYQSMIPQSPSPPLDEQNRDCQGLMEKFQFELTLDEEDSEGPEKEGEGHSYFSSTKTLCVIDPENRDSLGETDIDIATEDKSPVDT
In short: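 The readout is membrane depolarisation from a cAMP-sensing CNG channel, detected with a potential dye at ex 535/em 590. Cells were HEK293-derived (endogenous PDE-IV) at 1000 cells/well, titrated up to 22.9 uM final.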

[6] = molecular target: Cytochrome P450 3A4 (Homo sapiens) (UniProt P08684); test: qHTS Assay for Activators of Cytochrome P450 3A4 (AID 885); further: nearly all actives have a fitted effect of over 65% in size
Chain of Cytochrome P450 3A4 (Homo sapiens) (P08684 whole entry, looked up): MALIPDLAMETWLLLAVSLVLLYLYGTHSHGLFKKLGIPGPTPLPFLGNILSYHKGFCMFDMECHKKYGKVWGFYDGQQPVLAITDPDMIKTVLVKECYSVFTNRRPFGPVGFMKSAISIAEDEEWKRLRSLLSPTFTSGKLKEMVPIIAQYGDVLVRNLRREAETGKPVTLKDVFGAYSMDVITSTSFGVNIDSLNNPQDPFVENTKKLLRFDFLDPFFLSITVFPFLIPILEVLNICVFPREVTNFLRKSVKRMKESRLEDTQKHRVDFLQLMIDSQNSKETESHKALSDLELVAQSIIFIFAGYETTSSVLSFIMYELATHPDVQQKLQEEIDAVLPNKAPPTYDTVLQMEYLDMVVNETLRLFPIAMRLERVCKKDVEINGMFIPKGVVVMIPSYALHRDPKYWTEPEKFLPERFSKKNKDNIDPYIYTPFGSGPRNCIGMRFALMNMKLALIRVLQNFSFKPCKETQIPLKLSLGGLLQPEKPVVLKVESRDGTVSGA
In short: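 Steps: enzyme/substrate mix dispensed; compound added, 10 min RT; NADPH regeneration solution added, 60 min RT; luciferin detection buffer stops reaction; 20 min later luminescence measured.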

[7] = molecular target: Ubiquitin carboxyl-terminal hydrolase 1 (Homo sapiens) (UniProt O94782); test: Inhibitors of USP1/UAF1: Pilot qHTS (AID 504865);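 further: rhodamine fluorescence freed from ubiquitin-rhodamine substrate followed over time; top concentration of the series differs between compounds; nearly all actives have a fitted effect of over 35% in size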
Chain of Ubiquitin carboxyl-terminal hydrolase 1 (Homo sapiens) (O94782 whole entry, looked up): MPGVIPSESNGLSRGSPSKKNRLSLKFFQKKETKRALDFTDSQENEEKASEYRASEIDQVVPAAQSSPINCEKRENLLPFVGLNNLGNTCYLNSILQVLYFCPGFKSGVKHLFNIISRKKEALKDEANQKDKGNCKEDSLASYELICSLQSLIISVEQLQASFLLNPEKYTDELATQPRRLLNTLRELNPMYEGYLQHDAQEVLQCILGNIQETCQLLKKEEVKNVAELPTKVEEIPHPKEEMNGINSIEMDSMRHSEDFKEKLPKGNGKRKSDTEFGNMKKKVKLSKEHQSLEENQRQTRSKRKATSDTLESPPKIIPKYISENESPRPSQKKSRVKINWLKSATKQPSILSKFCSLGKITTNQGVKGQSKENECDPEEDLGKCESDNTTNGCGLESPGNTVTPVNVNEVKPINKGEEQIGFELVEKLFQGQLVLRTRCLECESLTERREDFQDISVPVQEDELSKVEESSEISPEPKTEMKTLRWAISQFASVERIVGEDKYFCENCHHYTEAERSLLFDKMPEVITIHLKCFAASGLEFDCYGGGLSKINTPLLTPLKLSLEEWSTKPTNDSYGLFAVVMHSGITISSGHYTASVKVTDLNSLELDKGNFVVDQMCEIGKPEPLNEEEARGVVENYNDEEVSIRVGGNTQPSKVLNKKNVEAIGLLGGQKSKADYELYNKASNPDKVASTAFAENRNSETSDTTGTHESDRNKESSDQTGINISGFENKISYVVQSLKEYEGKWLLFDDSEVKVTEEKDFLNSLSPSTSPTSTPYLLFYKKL
In short: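 Deubiquitinase activity followed as kinetic rhodamine fluorescence release from 150 nM Ub-Rho. 1 nM USP1/UAF1 with compound, after 15 min room-temperature preincubation, in HEPES pH 7.8 buffer containing TCEP, EDTA, BSA and Tween-20.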

[8] = molecular target: DNA dC->dU-editing enzyme APOBEC-3G (Homo sapiens) (UniProt Q9HC16); test: qHTS for inhibitors of Vif-A3G interactions: Validation (AID 588379)
Chain of DNA dC->dU-editing enzyme APOBEC-3G (Homo sapiens) (Q9HC16 whole entry, looked up): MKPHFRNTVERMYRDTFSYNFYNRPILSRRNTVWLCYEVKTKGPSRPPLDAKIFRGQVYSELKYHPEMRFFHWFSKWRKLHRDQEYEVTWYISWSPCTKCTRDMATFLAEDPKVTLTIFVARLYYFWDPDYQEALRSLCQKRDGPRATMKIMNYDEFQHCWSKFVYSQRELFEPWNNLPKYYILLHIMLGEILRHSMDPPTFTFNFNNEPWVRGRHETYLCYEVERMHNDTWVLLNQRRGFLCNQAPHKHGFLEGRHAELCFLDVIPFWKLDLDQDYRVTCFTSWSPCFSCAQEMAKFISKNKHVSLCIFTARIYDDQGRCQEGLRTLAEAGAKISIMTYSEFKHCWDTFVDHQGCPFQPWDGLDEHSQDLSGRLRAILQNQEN
In short: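 HeLa cells stably expressing Vif and A3G-eYFP, 700 cells/well, incubated overnight at 37 deg C, then exposed to compound overnight at 37 deg C. Inhibition of Vif-mediated degradation read as increased yellow fluorescence (Ex 488/Em 500-530) by laser-scanning cytometry.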

[9] = tested on: Zika virus NS2B-NS3 protease; test: Primary screen GU AMC qHTS for Zika virus inhibitors (AID 1347154); further: nearly all actives have a fitted effect of over 70% in size
In short: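 Unlinked Zika NS2B hydrophilic domain/NS3 protease domain noncovalent complex (25 nM final) in 10 mM Tris-HCl pH 8.0, 0.01% Tween 20, with AMC peptide substrate. Fluorescence (ex 340, em 450 nm) change over 15 min, room temperature; percent inhibition fitted to 4-parameter Hill equation.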

[10] = Primary qHTS for small molecule stabilizers of the endoplasmic reticulum resident proteome: Secreted ER Calcium Modulated Protein (SERCaMP) assay (AID 1508630)
In short: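 GLuc-SERCaMP-expressing SH-SY5Y cells, pretreated 16 h with compound, are challenged with thapsigargin to empty ER calcium stores; after 4 h, coelenterazine is added directly to the medium and luminescence is imaged.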

[11] = NFAT Signaling Pathway (AID 444; active means well fitted curve in either direction with a large enough effect, not every such curve was filed as active;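 further: carbachol stimulus at about its EC50 of 1 µM final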); details: Jurkat NFAT-bla M1, carbachol, beta-lactamase ratio, 5 h; at 38 µM (top of the series)
In short: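 Jurkat cells carrying an NFAT-driven β-lactamase reporter and co-transfected muscarinic M1 receptor were treated with compound plus carbachol (1 uM final, an EC50 level) for 5 h at 37 °C. CCF4 loading followed for 1 h at RT; 460/530 nm ratio gave %activity.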

[12] = Stat Signaling Pathway (AID 446; active means well fitted curve in either direction with a large enough effect, not every such curve was filed as active;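 further: ME-180 cervical cancer cells given 40 pM IL-6 alongside compound; SIE-controlled beta-lactamase reporter measured as 460/530 nm FRET emission ratio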); details: ME-180 SIE beta-lactamase reporter, IL-6 stimulated, 5 h; at 38 µM (top of the series)
In short: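 Screening format detects activators and inhibitors alike: ME-180 SIE-bla cells stimulated at 40 pM IL-6 for 5 hrs with compound, then dual-emission beta-lactamase read at 405 nm excitation.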

[13] = molecular target: Guanine nucleotide-binding protein G(i) subunit alpha-1 (Homo sapiens) (UniProt P63096); test: qHTS Assay for Inhibitors of RGS12 GoLoco Motif Activity (Green Fluorophore) (AID 879);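 further: negative values mean loss of peptide binding seen as reduced polarization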
In short: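 Fluorescence polarization assay: 50 nM Gαi1 with 10 nM FITC-labeled RGS12 GoLoco peptide in 10 mM Tris pH 7.5, 150 mM NaCl, 0.1 mM GDP, 0.05% NP40, 10 min at room temperature with compound.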

[14] = molecular target: Cytochrome P450 2C9 (Homo sapiens) (UniProt P11712); test: qHTS Assay for Inhibitors and Substrates of Cytochrome P450 2C9 (AID 883); further: nearly all actives have a fitted effect of over 60% in size; further: potency means the concentration at half of the fitted maximal effect
Chain of Cytochrome P450 2C9 (Homo sapiens) (P11712 whole entry, looked up): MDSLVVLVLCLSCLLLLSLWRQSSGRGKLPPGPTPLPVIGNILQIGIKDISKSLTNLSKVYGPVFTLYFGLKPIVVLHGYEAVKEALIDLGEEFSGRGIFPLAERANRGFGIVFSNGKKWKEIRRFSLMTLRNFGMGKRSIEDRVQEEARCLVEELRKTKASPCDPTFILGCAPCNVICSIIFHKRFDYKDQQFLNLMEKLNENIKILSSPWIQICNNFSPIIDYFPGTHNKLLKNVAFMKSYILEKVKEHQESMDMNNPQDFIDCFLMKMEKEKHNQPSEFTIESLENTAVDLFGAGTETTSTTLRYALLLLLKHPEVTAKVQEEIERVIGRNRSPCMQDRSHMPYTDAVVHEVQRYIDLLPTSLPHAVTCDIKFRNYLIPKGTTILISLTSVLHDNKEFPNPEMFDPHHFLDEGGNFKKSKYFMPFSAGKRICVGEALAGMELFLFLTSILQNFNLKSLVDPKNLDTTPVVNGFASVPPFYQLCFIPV
In short: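 A luminogenic readout tracked human CYP2C9 (10nM) converting deoxyluciferin (100uM, at KM) in 25mM KPO4 during 60 min at 37C with regenerated NADPH. Values normalized to 57uM sulphaphenazole as complete inhibition.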

[15] = molecular target: Cytochrome P450 2C19 (Homo sapiens) (UniProt P33261); test: qHTS Assay for Inhibitors and Substrates of Cytochrome P450 2C19 (AID 899); further: nearly all actives have a fitted effect of over 60% in size; further: potency means the concentration at half of the fitted maximal effect
Chain of Cytochrome P450 2C19 (Homo sapiens) (P33261 whole entry, looked up): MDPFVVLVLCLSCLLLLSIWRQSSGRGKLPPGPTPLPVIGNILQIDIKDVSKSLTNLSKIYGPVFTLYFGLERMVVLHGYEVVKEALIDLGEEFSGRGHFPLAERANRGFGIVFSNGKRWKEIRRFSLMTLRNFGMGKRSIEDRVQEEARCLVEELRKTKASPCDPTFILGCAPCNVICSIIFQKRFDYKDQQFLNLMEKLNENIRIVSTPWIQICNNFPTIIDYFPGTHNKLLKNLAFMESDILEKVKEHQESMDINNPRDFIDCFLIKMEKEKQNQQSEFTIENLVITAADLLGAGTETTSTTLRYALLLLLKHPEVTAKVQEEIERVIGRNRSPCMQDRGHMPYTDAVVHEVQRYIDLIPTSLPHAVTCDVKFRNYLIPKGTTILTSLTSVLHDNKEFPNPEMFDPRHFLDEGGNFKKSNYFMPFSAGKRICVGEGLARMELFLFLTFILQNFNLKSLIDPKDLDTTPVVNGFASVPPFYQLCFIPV
In short: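 NADPH-dependent conversion of Luciferin-H EGE (10uM, at KM) by 5nM enzyme in 50mM KPO4, 60 min at 37C following 10 min compound preincubation. Stopped with luciferin detection buffer; luminescence read after 20 min.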

[16] = molecular target: Pyruvate kinase (Leishmania mexicana) (UniProt Q27686); test: qHTS Validation Assay for Inhibitors of Leishmania Mexicana Pyruvate Kinase (AID 945)
In short: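 The enzyme is a highly purified E451W mutant of LmPYK used at 0.2 nM. It converts 0.5 mM PEP and 0.1 mM ADP over 1 h at room temperature; product ATP is quantified by luciferase luminescence relative to DMSO controls.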

[17] = molecular target: Pyruvate kinase PKM (Homo sapiens) (UniProt P14618); test: qHTS Assay for Activators of Human Muscle Pyruvate Kinase (AID 954; active means well fitted curve in the direction sought with a large enough effect, not every such curve was filed as active)
In short: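 Reaction: 0.1 nM purified PKM2 with 0.5 mM phosphoenolpyruvate and 0.1 mM ADP, room temperature, 1 h. Readout: luciferase-based ATP luminescence after stop reagent. Activators judged against a 0.3 nM enzyme column.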

[18] = molecular target: Alpha-galactosidase A (Homo sapiens) (UniProt P06280); test: Counterscreen for Glucocerebrosidase Inhibitors: qHTS Assay for Human alpha-Galactosidase at pH 4.5 (AID 992)
In short: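 Concentration-response curves (0.7 nM to 77 uM final) were modeled with the Hill equation to give AC50. Reactions: 2 nM enzyme, 80 uM fluorogenic alpha-galactoside, pH 4.5 citric acid buffer, 20 min, room temperature.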

[19] = molecular target: alpha-glucosidase (Oryza sativa, rice) (UniProt Q653V4); test: Counterscreen for Glucocerebrosidase Inhibitors: qHTS Assay for Rice alpha-Glucosidase at pH 5.0 (AID 997)
In short: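 Rice alpha-glucosidase (4 nM final) with 400 uM 4-methylumbelliferyl-alpha-D-glucopyranoside in citrate buffer pH 5.0, 20 min at room temperature, stopped at pH 10; fluorescence 365/440 nm, compounds 0.7 nM–77 uM, AC50 from Hill fits.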

SMILES | Potency [1] | Potency [2] [µM] | Potency [3] [µM] | Potency [4] | Potency [5] | Potency [6] | Potency [7] | Potency [8] | Potency [9] | Potency [10] | activity change, negative = inhibition [11] [%] | activity, negative = inhibition [12] [%] | outcome [13] | Potency [14] | Potency [15] | Potency [16] | outcome [17] | outcome [18] | outcome [19]
COc1ccccc1N1CCN(CCN2C(=O)c3ccccc3C(C)(C)C2=O)CC1 | 39.8 µM (active) | > 46 | > 46 | inactive | inactive | inactive | inactive | inactive | inactive | inactive |  |  |  |  |  |  |  |  | 
CCCCOc1cc(C[C@@H]2CNC(=O)N2)ccc1OC | 12.6 µM (active) and 10 µM (active) | > 46 | > 46 | inactive |  | inactive |  | inactive | inactive | inactive | -19.1 | 24.5 | inactive | inactive | inactive | inactive | inactive | inactive | inactive
c1ccc2sc(N3CCN(Cc4ccc5c(c4)OCO5)CC3)nc2c1 | 1 µM (active) | > 46 | > 46 | inactive |  | inactive | inactive | inactive | inactive | inactive |  |  |  |  |  |  |  |  | 
OC[C@@H](O)COc1cccc2ccccc12 | 0.631 µM (active) | > 46 | > 46 | inactive | inactive |  | inactive | inactive | inactive | inactive |  |  |  |  |  |  |  |  | 
CCC(=O)N[C@@H]1CCc2cccc(OC)c2C1 | 12.6 µM (active) | > 46 | > 46 | inactive | inactive |  | inactive | inactive | inactive | inactive |  |  |  |  |  |  |  |  | 
CCCCCCCC/C=C\CCCCCCCC(N)=O | 6.31 µM (active) | > 46 | > 46 | inactive | inactive |  |  | inactive | inactive | inactive |  |  |  |  |  |  |  |  | 
COc1ccccc1N1CCN(C[C@@H](C(=O)NC(C)(C)C)c2ccccc2)CC1 | 0.631 µM (active) | > 46 | > 46 |  |  |  | inactive | inactive | inactive | inactive |  |  |  |  |  |  |  |  | 
CN1Cc2c(C(=O)OC(C)(C)C)ncn2-c2ccsc2C1=O | 15.8 µM (active) | > 46 | > 46 | inactive |  |  | inactive | inactive | inactive | inactive |  |  |  | 5.01 µM (active) | 1.26 µM (active) |  |  |  | 
N[C@@H](C(=O)O)c1cc(O)ccc1Cl | 15.8 µM (active) | > 46 | > 46 |  | inactive | inactive |  | inactive | inactive | inactive |  |  |  |  |  |  |  |  | 
CCCCOC(=O)c1cc2c(cn1)[nH]c1ccccc12 | 0.158 µM (active) | > 46 | > 46 | inactive |  | inactive |  | inactive | inactive | inactive |  |  |  | 7.94 µM (active) | 5.01 µM (active) |  |  |  | 

From PubChem BioAssay (NCATS)
